Data on three molecules can be found in the supplement of paper PMC12282887.

In this test the test system is E. coli BW25113 marRABp lux reporter. Description: promoter activity interaction Z-score (Lux/OD deviation from empty-vector control); higher = stronger promoter induction by the compound. The protocol:
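E. coli BW25113 (wild type or ΔmarA/ΔsoxS/Δrob) carrying pTU175 luxCDABE promoter reporters was grown in LB in 384-well plates at 37°C with each of 94 compounds at 4 two-fold concentrations, in biological duplicates. Luminescence and OD600 were read every 30 min for 12 h and integrated as AUC over 8 h (0-8 h WT, 1-9 h mutants). Lux AUC was divided by OD AUC; the interaction score is the residual of a Huber robust fit of each promoter against the empty-vector control, then Z-transformed per promoter.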

Structures are written as SMILES. ± gives the standard deviation of the averaged measurements.

Take `CO/N=C(\C(=O)N[C@@H]1C(=O)N2C(C(=O)O)=C(COC(C)=O)CS[C@H]12)c1csc(N)n1` [Cefotaxime]: the “promoter activity interaction Z-score” value (0.0012 µg/ml, genetic background: wild type) is -0.109 ± 0.032; the “promoter activity interaction Z-score” value (0.0012 µg/ml, genetic background: ΔmarA) is -0.16 ± 0.041; the “promoter activity interaction Z-score” value (0.0012 µg/ml, genetic background: Δrob) is -0.227 ± 0.0043; the “promoter activity interaction Z-score” value (0.0012 µg/ml, genetic background: ΔsoxS) is -0.0693 ± 0.13; the “promoter activity interaction Z-score” value (0.0024 µg/ml, genetic background: wild type) was found to be 0.0203 ± 0.031; the “promoter activity interaction Z-score” value (0.0024 µg/ml, genetic background: ΔmarA) was -0.118 ± 0.093. The “promoter activity interaction Z-score” value by setting is: (0.0024 µg/ml, genetic background: Δrob) 0.021 ± 0.12; (0.0024 µg/ml, genetic background: ΔsoxS) -0.0591 ± 0.15; (0.0048 µg/ml, genetic background: wild type) -0.2 ± 0.023; (0.0048 µg/ml, genetic background: ΔmarA) -0.394 ± 0.27; (0.0048 µg/ml, genetic background: Δrob) -0.171 ± 0.25; (0.0048 µg/ml, genetic background: ΔsoxS) -0.214 ± 0.072. In addition, the “promoter activity interaction Z-score” value (0.01 µg/ml, genetic background: wild type) turned out to be 0.0434 ± 0.19; the “promoter activity interaction Z-score” value (0.01 µg/ml, genetic background: ΔmarA) was -0.126 ± 0.0051; the “promoter activity interaction Z-score” value (0.01 µg/ml, genetic background: Δrob) was 0.448 ± 0.33; the “promoter activity interaction Z-score” value (0.01 µg/ml, genetic background: ΔsoxS) was 0.448 ± 0.066.

For the molecule `C[C@H]1[C@H](NC(=O)/C(=N\OC(C)(C)C(=O)O)c2csc(N)n2)C(=O)N1S(=O)(=O)O` [Aztreonam], the “promoter activity interaction Z-score” value (0.0054 µg/ml, genetic background: wild type) was -0.108 ± 0.36; the “promoter activity interaction Z-score” value (0.0054 µg/ml, genetic background: ΔmarA) amounted to 0.583 ± 0.95; the “promoter activity interaction Z-score” value (0.0054 µg/ml, genetic background: Δrob) was -0.202 ± 0.19; the “promoter activity interaction Z-score” value (0.0054 µg/ml, genetic background: ΔsoxS) was -0.188 ± 0.0033; the “promoter activity interaction Z-score” value (0.011 µg/ml, genetic background: wild type) amounted to 0.0506 ± 0.094; the “promoter activity interaction Z-score” value (0.011 µg/ml, genetic background: ΔmarA) is -0.139 ± 0.26. Also, the “promoter activity interaction Z-score” value reads like this: (0.011 µg/ml, genetic background: Δrob) -0.0608 ± 0.52; (0.011 µg/ml, genetic background: ΔsoxS) -0.218 ± 0.047; (0.022 µg/ml, genetic background: wild type) 0.0487 ± 0.33; (0.022 µg/ml, genetic background: ΔmarA) 0.0272 ± 0.41; (0.022 µg/ml, genetic background: Δrob) -0.0627 ± 0.18; (0.022 µg/ml, genetic background: ΔsoxS) -0.214 ± 0.088.

On to `C[C@]12CCC(=O)C=C1CC[C@@H]1[C@@H]2[C@@H](O)C[C@@]2(C)[C@H]1CC[C@]2(O)C(=O)CO` [Hydrocortisone], for which the “promoter activity interaction Z-score” value was -0.21 ± 0.0069 (22.7 µg/ml, genetic background: wild type); -0.342 ± 0.029 (22.7 µg/ml, genetic background: ΔmarA); -0.0926 ± 0.12 (22.7 µg/ml, genetic background: Δrob); -0.27 ± 0.066 (22.7 µg/ml, genetic background: ΔsoxS); -0.258 ± 0.11 (45.3 µg/ml, genetic background: wild type); -0.377 ± 0.024 (45.3 µg/ml, genetic background: ΔmarA). The “promoter activity interaction Z-score” value reads like this: (45.3 µg/ml, genetic background: Δrob) -0.12 ± 0.044; (45.3 µg/ml, genetic background: ΔsoxS) -0.15 ± 0.019; (90.6 µg/ml, genetic background: wild type) -0.225 ± 0.18; (90.6 µg/ml, genetic background: ΔmarA) -0.395 ± 0.011; (90.6 µg/ml, genetic background: Δrob) -0.23 ± 0.18; (90.6 µg/ml, genetic background: ΔsoxS) -0.551 ± 0.19. Moreover, the “promoter activity interaction Z-score” value is -0.465 ± 0.21 (181.2 µg/ml, genetic background: wild type); -0.467 ± 0.023 (181.2 µg/ml, genetic background: ΔmarA); -0.34 ± 0.16 (181.2 µg/ml, genetic background: Δrob); -0.371 ± 0.24 (181.2 µg/ml, genetic background: ΔsoxS).
